From PubChem
In the library only some 10% were active in any assay of this set; here they are far more common.
FLuc inh – Photinus pyralis luciferase inhibition; purified P. pyralis luciferase, luminescence, biochemical; Potency, µM (doses to about 115 µM), usual class: inhibitors; 2.5% of 76,000 active; P08659; note: nearly all actives have a fitted effect of over 65% in size
Target sequence (P08659 whole entry, looked up): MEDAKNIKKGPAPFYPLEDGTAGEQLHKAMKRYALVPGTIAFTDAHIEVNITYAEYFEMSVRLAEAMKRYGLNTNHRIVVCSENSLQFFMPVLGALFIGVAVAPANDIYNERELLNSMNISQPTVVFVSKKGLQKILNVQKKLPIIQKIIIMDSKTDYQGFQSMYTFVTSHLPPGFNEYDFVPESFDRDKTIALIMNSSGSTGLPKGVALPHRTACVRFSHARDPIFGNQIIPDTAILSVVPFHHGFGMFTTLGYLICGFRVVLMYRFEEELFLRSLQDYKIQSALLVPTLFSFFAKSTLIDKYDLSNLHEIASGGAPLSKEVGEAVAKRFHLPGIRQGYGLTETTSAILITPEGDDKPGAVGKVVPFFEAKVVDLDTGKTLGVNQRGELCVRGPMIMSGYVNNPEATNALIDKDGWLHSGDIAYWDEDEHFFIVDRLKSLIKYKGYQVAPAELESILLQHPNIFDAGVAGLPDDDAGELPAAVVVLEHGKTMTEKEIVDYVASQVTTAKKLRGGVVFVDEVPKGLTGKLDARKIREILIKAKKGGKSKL
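Luminescence read by CCD imager after adding enzyme (10nM final) to wells holding compound, titrated in qHTS. Substrates 10uM each D-luciferin and ATP; buffer 50mM Tris acetate pH 7.5, 10mM Mg acetate, Tween-20, BSA.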
3T3 cytotox – cytotoxic compounds in NIH 3T3 cells; NIH 3T3 viability, CellTiter-Glo ATP luminescence, 48-72 h; AID 1345082; 4.3% of 94,000 active; Potency, µM (titrated, usually from 96.7 µM), usual class: inhibitors; note: nearly all actives have a fitted effect of over 55% in size
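ATP-dependent luminescence (CellTiter-Glo) served as the viability signal for NIH 3T3 cells treated with compound for 48 or 72 hr at 37 °C.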
GPT2 inhibitor – inhibitors of human GPT2 alanine aminotransferase; Recombinant GPT2, coupled pyruvate oxidase/HRP Amplex Red fluorescence; Potency, µM (doses to about 57.7 µM), most hits filed as inhibitors; 0.25% of 100,000 active; note: nearly all actives have a fitted effect of over 60% in size
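Fluorescence of coupled pyruvate oxidase/HRP/Amplex Red system (50uM Amplex, 30 min, dark) reports pyruvate formed by GPT2. Enzyme reaction: 10ng/uL GPT2, 2mM L-alanine, 250uM a-KG, 30 min room temperature, pH 7.5; 50uM AOA control.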
HEK cytotox – kills HEK 293 cells; HEK 293 viability, ATP luminescence (CellTiter-Glo), 48-72 h; Potency, µM (highest dose often 115 µM), usual class: inhibitors; 6.6% of 94,000 active; note: nearly all actives have a fitted effect of over 60% in size
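250 HEK 293 cells/well; compound by pintool; incubated 48 or 72 hr at 37 degree Celsius; CellTiter-Glo added, 10 min RT, luminescence imaged.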
NPR1 antag – blocks ANP-stimulated signaling of human Npr1 receptor; HEK293 hNpr1 GloSensor cGMP, ANP-stimulated luminescence; Potency, µM (highest dose often 46.3 µM), hits mostly inhibitors; 1.6% of 76,000 active; AID 1347048; calls by dose curve; note: nearly all actives have a fitted effect of over 60% in size
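Compound pre-incubated 30 min at room temperature on GloSensor-loaded HEK293 cells stably carrying hNpr1 and the pGS-40F cGMP biosensor. Stimulation uses hNppA at 0.1 nM final; luminescence is taken at baseline and 20 min post-agonist.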
Each line names hits and unclear results; the compound was inactive in the other large screens; ! = not active in a repeat. Unless noted, calls come from the whole dose curve; as a rule, active = well fitted curve in the direction sought with a large enough effect; inconclusive = small, poorly fitted or top-dose-only effect, or another doubt; inactive = no such curve, though single readings can be large; an effect the other way counts as inactive or inconclusive.

COCC(=O)N1CCC2(CC1)CC(Cc1nc(-c3cccnc3)no1)CCO2 (centres undefined)	none
O=C(Nc1cccnc1)c1nnn2c1CN(Cc1ccccc1F)C(=O)CC2	3T3 cytotox 100µM
Cc1ccnc(N2CCN(C3CCC4(CCNCC4)CC3)CC2)c1	3T3 cytotox inconclusive, HEK cytotox 44.7µM
CCc1noc(-c2cccn3c(CNC(=O)c4ccc5ccccc5n4)nnc23)n1	3T3 cytotox inconclusive, HEK cytotox 35µM
O=C(c1nc(-c2cccc(C(F)(F)F)c2)c2ccccn12)N1CCCC1	3T3 cytotox inconclusive, HEK cytotox 40µM
N#Cc1cccc(C(=O)NC2CCN(c3cc(-c4ccc(F)cc4)[nH]n3)CC2)c1	3T3 cytotox inconclusive, HEK cytotox inconclusive
CC(=O)N1CCN(C(=O)C[C@@H]2CCNC[C@@H]2Cc2cc(COc3ccccc3)on2)CC1	none
COc1cccc(CN2CC(Oc3ccccc3C(=O)NCc3ccccc3)C2)c1	3T3 cytotox 35µM, HEK cytotox 40µM
CCOC(=O)[C@H]1CN(C(=O)c2ccc3c(c2)OCCCO3)[C@]2(C)C(=O)N(CCOC)c3ccccc3[C@H]12	HEK cytotox inconclusive (no result: FLuc inh, GPT2 inhibitor, NPR1 antag)
COC1CN(c2cccc(F)c2)C12CCN(C(=O)CCCc1ccccc1)CC2 (centres undefined)	3T3 cytotox inconclusive, HEK cytotox inconclusive
COCC(=O)N1CCC2(CC1)OC(=O)N(CCOc1ccccc1)C2(C)c1cccnc1 (centres undefined)	3T3 cytotox 50µM
CC(=O)N1CCN(c2cc(-c3noc([C@@H]4CCCN4Cc4ccccc4C)n3)ccn2)CC1	3T3 cytotox inconclusive, GPT2 inhibitor inconclusive, HEK cytotox inconclusive
O=C(NCc1ccc(F)c(F)c1)c1ccc2oc(-c3ccccn3)nc2c1	HEK cytotox inconclusive (no result: FLuc inh, NPR1 antag)
O=C1NC(=NC2CCCCC2)C2(CCN(Cc3cccnc3)C2)N1c1cccnc1 (centres undefined)	3T3 cytotox 40µM (no result: FLuc inh, NPR1 antag)
COC(=O)C1=C(C)N=C2SC=C(CC(=O)NCc3ccccc3)N2C1c1ccccc1C (centres undefined)	3T3 cytotox inconclusive, HEK cytotox 44.7µM
CCN1CCN(CCNC(=O)c2cc(-c3ccc(Cl)cc3)cn2CC)CC1	3T3 cytotox 20µM, HEK cytotox 28µM
CN(C)CCCOc1nn(Cc2ccccc2)c2ccccc12	GPT2 inhibitor 1.26µM! (no result: FLuc inh, 3T3 cytotox, HEK cytotox, NPR1 antag)
COc1ccccc1C(=O)N1CCCn2nc(C)c(-c3ccccc3C(C)C)c21	3T3 cytotox inconclusive, HEK cytotox 89µM
O=C(O)CCCC(=O)N1Cc2ccccc2CC2(CCCN(Cc3ccncc3)C2)C1 (centres undefined)	none (no result: FLuc inh, NPR1 antag)
O=C(NCCc1ccccn1)C1c2ccccc2C(=O)N(C2CCCCC2)C12CCCCC2 (centres undefined)	3T3 cytotox inconclusive, HEK cytotox 44.7µM
Cc1ccc(NC(=O)CC2CCCN(c3cnn(CC4CC4)c(=O)c3)C2)cc1C (centres undefined)	3T3 cytotox 39.8µM, HEK cytotox inconclusive
CCOc1ccccc1CN1CCC2(CCN(C(C)=O)CC2)Oc2ccccc21	HEK cytotox inconclusive
Cc1nc(-c2ccc(OC3CCN(C(=O)NC4CCCCC4)C3)cc2)no1 (centres undefined)	3T3 cytotox inconclusive, HEK cytotox inconclusive
COC(=O)c1ccc(CN2C(=O)[C@@H]3C[C@@H](O)CN3C3(CN(Cc4ccc(OC)c5ccccc45)C3)C2=O)cc1	3T3 cytotox 79.4µM, HEK cytotox inconclusive
COc1ccc(-c2cc(C(=O)NC3CCCCC3)c3cnn(C)c3n2)cc1	3T3 cytotox inconclusive, HEK cytotox inconclusive (no result: FLuc inh, NPR1 antag)
Cc1noc(C)c1-c1cc2cc(CNC3CC3)oc2c(NC2CCN(C)CC2)n1	3T3 cytotox inconclusive, GPT2 inhibitor inconclusive, HEK cytotox 39.8µM
CCOc1ccccc1NC(=O)C[C@H]1NC(=O)c2ccccc2NC1=O	none
Cc1ccc(C2Cn3cnc(C(=O)N4CCC(C(=O)NCc5cc(F)ccc5F)CC4)c3CO2)cc1 (centres undefined)	FLuc inh 40µM
O=c1cc(-c2ccncc2)oc2c(-c3cccc(O)c3)nccc12	3T3 cytotox 22µM, HEK cytotox inconclusive
CN(C)C[C@@H]1CN(Cc2ccccn2)C[C@H]1NS(=O)(=O)Cc1ccccc1	none
COc1ccc(Nc2ccnc(N3CCCC(C(=O)NCCc4ccc(Cl)cc4)C3)n2)cc1 (centres undefined)	3T3 cytotox inconclusive, HEK cytotox inconclusive (no result: FLuc inh, NPR1 antag)
CNC(=O)N1c2ccccc2CC1c1nc(C(C)C)no1 (centres undefined)	none
CCOCCCNC(=O)C1CCCN1Cc1ccc(-c2cncnc2)cc1 (centres undefined)	none (no result: FLuc inh, NPR1 antag)
CC1=C[C@@H](CNC(=O)c2ccncc2)[C@H](C(C)C)C[C@H]1CC(=O)N1CCN(C)CC1	FLuc inh 20µM
Cc1cc(C)cc(NC(=O)N2CCC(F)(c3nc(-c4ccncc4)no3)CC2)c1	3T3 cytotox inconclusive, HEK cytotox inconclusive (no result: FLuc inh, NPR1 antag)
CCc1nc(-c2c3n(c(=O)n(CC(=O)Nc4c(C)cccc4CC)c2=O)CCCC3)no1	none
COc1cccc(CNC(=O)C2CCCN2Cc2ccc(-c3cccc(OC)c3)cc2)c1 (centres undefined)	3T3 cytotox 35.5µM, HEK cytotox inconclusive (no result: FLuc inh, NPR1 antag)
CC(C)CCCC1CN(C(=O)c2cn(C3CCC(N)CC3)nn2)CCO1 (centres undefined)	3T3 cytotox inconclusive, HEK cytotox inconclusive
CN(Cc1cccc2ccccc12)C(=O)c1cc(CN2CCOCC2)on1	none
CCCNC(=O)N1CCC(c2ncc(C)n2Cc2ccc(F)cc2)C1 (centres undefined)	none (no result: FLuc inh, NPR1 antag)
O=C(N[C@H]1CCN2C(=O)c3cc(-c4ccsc4)ccc3NC(=O)[C@H]12)c1cccc(F)c1	GPT2 inhibitor inconclusive
O=C1CCN(CC(O)Cc2ccccc2)c2cc3c(cc2CN1Cc1ccccc1)OCO3 (centres undefined)	3T3 cytotox inconclusive, HEK cytotox 40µM (no result: FLuc inh, GPT2 inhibitor, NPR1 antag)
COc1ccc(Cl)cc1-c1ccc2c(c1)C(=O)N1CC[C@H](NC(=O)c3cccs3)[C@H]1C(=O)N2	3T3 cytotox inconclusive, HEK cytotox 35µM, NPR1 antag inconclusive
CC1=NS(=O)(=O)N(C)C=C1C(=O)OCc1nc(C2CC2)no1	none
CN1CC(=O)N(C2CCC2)Cc2c1ncnc2N1CCC(c2ccccc2)CC1	3T3 cytotox inconclusive, HEK cytotox 44.7µM
